Active and inactive are the calls of the source. Rule for the calls: active = hit-call score of the fitted dose curve at least 0.9, where 1 is the maximum; inactive = score below 0.9.
Tests used:
[1] = ATG_CRE_CIS: Attagene CIS-FACTORIAL HepG2 Assay for human cAMP Responsive Element (CRE) binding protein 3 (AID 2282926); settings: HepG2 CRE cis-reporter, Attagene multiplexed mRNA; actives raise or lower the signal
In short: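 Transfected HepG2 were treated for 24 hours, then RNA was extracted and reporter cDNA amplified with sequence-specific primers. Labelled fragments were separated by capillary electrophoresis, and the CRE signal was fitted bidirectionally with DMSO as baseline.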

[2] = target: CCAAT/enhancer-binding protein beta (Homo sapiens) (UniProt P17676); experiment: ATG_C_EBP_CIS: Attagene CIS-FACTORIAL HepG2 Assay for human CCAAT/Enhancer Binding Protein (C/EBP) beta (AID 2282927); settings: HepG2 Attagene cis-factorial transcription factor reporter; actives raise or lower the signal
In short: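 Transiently transfected HepG2 (MRTU library, endogenous TF-driven promoters); 24 h dosing; total RNA → oligo(dT) RT → PCR → 6-FAM primer extension → HpaI digest → CE; fit bidirectionally vs DMSO.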

[3] = ATG_CMV_CIS: Attagene CIS-FACTORIAL HepG2 Assay for human CMV (Internal Marker) (AID 2282928); settings: HepG2 CMV promoter reporter, transcription factor profiling; actives raise or lower the signal;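 note: endpoint acts as a background internal control marker rather than a target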
In short: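 CMV internal-marker background readout in transiently transfected HepG2 cells bearing cis-regulated reporter units. Reporter mRNA is measured 24 h after dosing by RT-PCR and capillary electrophoresis, with bidirectional fitting against DMSO.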

[4] = ATG_DR4_LXR_CIS: Attagene CIS-FACTORIAL HepG2 Assay for human Liver X Receptor (LXR), DR4 submotif (AID 2282929); settings: HepG2 Attagene DR4 cis-reporter, mRNA transcription; actives raise or lower the signal
In short: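 HepG2 cells transiently transfected with cis-promoter-driven multiplexed reporter units (DR4 element) were dosed for 24 h. Reporter mRNA was quantified by RT-PCR, fluorescent primer extension, HpaI digestion and capillary electrophoresis; bidirectional fitting versus DMSO baseline.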

[5] = target: Aryl hydrocarbon receptor (Homo sapiens) (UniProt P35869); experiment: ATG_Ahr_CIS: Attagene CIS-FACTORIAL HepG2 Assay for human Aryl Hydrocarbon Receptor (Ahr) (AID 2282930); settings: HepG2 AhR cis-factorial reporter transcription; actives raise or lower the signal
In short: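 Read-out: reporter mRNA quantified by RT-PCR with fluorescent primer extension and capillary electrophoresis. Human HepG2 liver cells carried transfected cis-promoter reporter units and were exposed to chemical for 24 h; gain or loss fitted relative to DMSO.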

[6] = ATG_AP_1_CIS: Attagene CIS-FACTORIAL HepG2 Assay for human Activator Protein 1 (AP-1) (AID 2282931); settings: HepG2 Attagene cis-factorial AP-1 reporter mRNA; actives raise or lower the signal
In short: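 HepG2 cells transiently transfected with cis-element-driven multiplex reporter units; 24 h compound exposure. Reporter mRNA quantified by RT-PCR, FAM-labelled fragments resolved by capillary electrophoresis; bidirectional fit versus DMSO baseline.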

[7] = ATG_AP_2_CIS: Attagene CIS-FACTORIAL HepG2 Assay for human Activator Protein 2 (AP-2) (AID 2282932); settings: HepG2 AP-2 cis-reporter, Attagene transcription factor profiling; actives raise or lower the signal
In short: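 Multiplexed mRNA reporter assay in HepG2: cis-regulated units report endogenous factor activity after 24 h treatment. Fluorescence from capillary electrophoresis of RT-PCR products gives the signal, with DMSO as baseline.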

[8] = ATG_BRE_CIS: Attagene CIS-FACTORIAL HepG2 Assay for human Bone Morphogenetic Protein (BMP) Response Element (BRE) (AID 2282933); settings: HepG2 BMP response element reporter, Attagene transcription factor profiling; actives raise or lower the signal
In short: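 Endogenous transcription factor activity at a BMP response element was monitored in transfected HepG2 cells 24 h after dosing. Fluorescent RT-PCR products were resolved by capillary electrophoresis, and activity was fitted in both directions versus DMSO.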

[9] = target: Retinoic acid receptor alpha (Homo sapiens) (UniProt P10276); experiment: ATG_DR5_RAR_CIS: Attagene CIS-FACTORIAL HepG2 Assay for human Retinoic Acid Receptor Alpha (RARE), DR5 submotif (AID 2282934); settings: HepG2 Attagene cis-factorial RARE DR5 reporter, mRNA; actives raise or lower the signal
In short: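 Read-out: DR5-driven reporter transcript measured by RT-PCR, 6-FAM primer extension, HpaI digest and capillary electrophoresis. Human HepG2 liver cells carry transiently transfected cis-element reporter constructs; dosing lasts 24 h. Gain or loss of signal fitted against DMSO baseline.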

[10] = target: Transcription factor E2F1 (Homo sapiens) (UniProt Q01094); experiment: ATG_E2F_CIS: Attagene CIS-FACTORIAL HepG2 Assay for human E2F Transcription Factor 1 (AID 2282935); settings: HepG2 Attagene cis-reporter, E2F reporter RNA transcripts; actives raise or lower the signal
In short: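 Measures reporter transcript levels via RT-PCR with capillary electrophoresis detection in HepG2 cells harboring cis-regulated reporter units; 24 h post-dose; bidirectional curve fitting with DMSO as baseline.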

[11] = ATG_E_Box_CIS: Attagene CIS-FACTORIAL HepG2 Assay for human Enhancer Box (E-box) (AID 2282936); settings: HepG2 E-box cis-reporter transcription, actives raise or lower the signal
In short: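 First, HepG2 cells receive multiple cis-regulated reporter constructs by transient transfection. Next, chemicals are applied for 24 h. Finally, reporter mRNA is quantified via RT-PCR and capillary electrophoresis, with DMSO as baseline.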

[12] = ATG_M_61_CIS: Attagene CIS-FACTORIAL HepG2 Assay for M61 Transcription Factor (Internal Marker) (AID 2282937); settings: HepG2 Attagene CIS-FACTORIAL M61 internal marker reporter; actives raise or lower the signal
In short: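 HepG2 cells transiently transfected with cis-element-driven multiple reporter transcription units, dosed for 24 h. Reporter mRNA measured by RT-PCR, 6-FAM primer-extension labelling, HpaI digestion and capillary electrophoresis; bidirectional fit versus DMSO baseline.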

[13] = ATG_EGR_CIS: Attagene CIS-FACTORIAL HepG2 Assay for human Early Growth Response 1 (EGR1) (AID 2282938); settings: HepG2 Attagene CIS-FACTORIAL EGR reporter mRNA; actives raise or lower the signal
In short: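 HepG2 cells transiently transfected with cis-promoter-driven multiplexed reporter transcription units; reporter mRNA measured 24 h after compound dosing by RT-PCR, 6-FAM primer extension, HpaI digestion and capillary electrophoresis. Bidirectional fit versus DMSO baseline.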

[14] = ATG_M_19_CIS: Attagene CIS-FACTORIAL HepG2 Assay for M19 Transcription Factor (Internal Marker) (AID 2282939); settings: HepG2 Attagene CIS-FACTORIAL M19 internal marker reporter; actives raise or lower the signal
In short: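 Background-control endpoint from a multiplexed HepG2 reporter panel. Cells carrying cis-regulated reporter constructs are treated 24 h, then reporter transcripts are amplified, fluorescently labelled and sized by capillary electrophoresis. DMSO defines baseline.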

[15] = ATG_Ets_CIS: Attagene CIS-FACTORIAL HepG2 Assay for human Erythroblast Transformation Specific (ETS) (AID 2282941); settings: HepG2 ETS cis-reporter transcription, actives raise or lower the signal
In short: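 HepG2 cells transfected with multiple cis-regulated reporter units measuring endogenous ETS-driven transcription, 24 h after dosing. Reporter mRNA quantified by RT-PCR with capillary electrophoresis; bidirectional fit relative to DMSO.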

[16] = target: Hepatocyte nuclear factor 3-beta (Homo sapiens) (UniProt Q9Y261); experiment: ATG_FoxA2_CIS: Attagene CIS-FACTORIAL HepG2 Assay for human Forkhead box A2 (FOXA2) (AID 2282942); settings: HepG2 cis-reporter transcription factor activity, 24 h; actives raise or lower the signal
In short: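 HepG2 cells transiently transfected with multiple cis-regulated reporter transcription units, dosed for 24 h. Reporter mRNA measured by RT-PCR, 6-FAM labelling, HpaI digestion and capillary electrophoresis; bidirectional fitting against DMSO baseline.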

[17] = ATG_FoxO_CIS: Attagene CIS-FACTORIAL HepG2 Assay for human Forkhead box O (FoxO) (AID 2282943); settings: HepG2 Attagene cis-reporter, FoxO element, mRNA; actives raise or lower the signal
In short: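 Read-out: fluorescence of 6-FAM-labelled reporter cDNA fragments resolved by capillary electrophoresis. Transiently transfected HepG2 cells were dosed for 24 h; activity fitted in both directions relative to DMSO controls.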

[18] = ATG_GATA_CIS: Attagene CIS-FACTORIAL HepG2 Assay for human GATA Binding Protein (AID 2282944); settings: HepG2 GATA cis-element reporter, Attagene multiplex mRNA; actives raise or lower the signal
In short: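 Endogenous transcription factor activity was captured through cis-promoter-driven reporters in transfected HepG2 cells. After 24 h exposure, reporter transcripts were quantified by RT-PCR with fluorescent capillary electrophoresis, and responses fitted both directions against DMSO.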

[19] = ATG_GLI_CIS: Attagene CIS-FACTORIAL HepG2 Assay for human Zinc Finger Protein GLI1 (AID 2282945); settings: HepG2, Attagene cis-factorial reporter mRNA, GLI element; actives raise or lower the signal
In short: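 Transiently transfected HepG2 cells report endogenous transcription factor activity via cis-element-driven reporter units. After 24 h compound exposure, reporter mRNA was measured by RT-PCR with capillary electrophoresis; bidirectional fitting against DMSO baseline.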

Measured: AC50

Sequence of Retinoic acid receptor alpha (Homo sapiens) (P10276 whole entry, looked up): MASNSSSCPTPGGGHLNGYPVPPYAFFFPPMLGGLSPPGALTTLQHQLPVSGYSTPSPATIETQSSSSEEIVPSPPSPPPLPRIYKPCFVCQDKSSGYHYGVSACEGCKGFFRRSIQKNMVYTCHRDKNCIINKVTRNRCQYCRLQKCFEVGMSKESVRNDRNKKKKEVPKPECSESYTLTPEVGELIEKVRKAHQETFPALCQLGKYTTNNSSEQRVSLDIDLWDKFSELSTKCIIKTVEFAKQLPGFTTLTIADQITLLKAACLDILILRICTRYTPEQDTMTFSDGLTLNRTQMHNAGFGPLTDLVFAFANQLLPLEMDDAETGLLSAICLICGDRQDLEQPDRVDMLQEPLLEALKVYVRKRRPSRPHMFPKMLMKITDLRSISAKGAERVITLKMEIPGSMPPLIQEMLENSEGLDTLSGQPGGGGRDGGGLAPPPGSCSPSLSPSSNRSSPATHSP
Sequence of Transcription factor E2F1 (Homo sapiens) (Q01094 whole entry, looked up): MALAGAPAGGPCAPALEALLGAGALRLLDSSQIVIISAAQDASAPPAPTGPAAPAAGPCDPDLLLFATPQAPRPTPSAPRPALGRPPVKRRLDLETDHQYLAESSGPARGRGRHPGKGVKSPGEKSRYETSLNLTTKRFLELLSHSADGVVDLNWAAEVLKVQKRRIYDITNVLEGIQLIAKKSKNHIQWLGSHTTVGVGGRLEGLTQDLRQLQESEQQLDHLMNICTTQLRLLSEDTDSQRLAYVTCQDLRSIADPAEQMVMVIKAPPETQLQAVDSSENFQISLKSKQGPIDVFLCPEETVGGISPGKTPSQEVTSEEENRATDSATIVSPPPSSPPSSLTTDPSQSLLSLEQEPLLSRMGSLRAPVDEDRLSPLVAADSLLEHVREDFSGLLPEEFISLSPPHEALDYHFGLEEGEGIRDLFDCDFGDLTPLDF
Sequence of Aryl hydrocarbon receptor (Homo sapiens) (P35869 whole entry, looked up): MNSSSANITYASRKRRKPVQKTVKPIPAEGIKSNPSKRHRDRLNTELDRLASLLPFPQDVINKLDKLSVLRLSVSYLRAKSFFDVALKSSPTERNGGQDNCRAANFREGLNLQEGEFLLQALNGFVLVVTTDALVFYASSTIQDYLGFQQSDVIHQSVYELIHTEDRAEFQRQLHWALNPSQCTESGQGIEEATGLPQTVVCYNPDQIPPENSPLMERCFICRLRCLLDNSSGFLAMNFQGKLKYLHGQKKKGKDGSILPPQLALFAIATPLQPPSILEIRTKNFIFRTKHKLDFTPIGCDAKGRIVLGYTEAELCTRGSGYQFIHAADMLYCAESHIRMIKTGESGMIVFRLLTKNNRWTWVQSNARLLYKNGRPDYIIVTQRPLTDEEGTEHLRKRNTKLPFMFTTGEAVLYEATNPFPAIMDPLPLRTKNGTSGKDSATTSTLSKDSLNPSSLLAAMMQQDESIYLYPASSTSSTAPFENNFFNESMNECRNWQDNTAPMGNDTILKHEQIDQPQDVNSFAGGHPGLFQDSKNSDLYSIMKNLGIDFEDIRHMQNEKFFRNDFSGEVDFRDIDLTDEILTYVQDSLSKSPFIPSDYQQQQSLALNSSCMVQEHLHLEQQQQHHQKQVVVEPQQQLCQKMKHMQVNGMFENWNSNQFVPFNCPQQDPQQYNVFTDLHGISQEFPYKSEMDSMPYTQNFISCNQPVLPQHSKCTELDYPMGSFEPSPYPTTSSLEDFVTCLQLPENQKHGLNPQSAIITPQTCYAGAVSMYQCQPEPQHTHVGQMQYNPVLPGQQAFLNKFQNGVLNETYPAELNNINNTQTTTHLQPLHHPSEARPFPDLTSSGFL
Sequence of CCAAT/enhancer-binding protein beta (Homo sapiens) (P17676 whole entry, looked up): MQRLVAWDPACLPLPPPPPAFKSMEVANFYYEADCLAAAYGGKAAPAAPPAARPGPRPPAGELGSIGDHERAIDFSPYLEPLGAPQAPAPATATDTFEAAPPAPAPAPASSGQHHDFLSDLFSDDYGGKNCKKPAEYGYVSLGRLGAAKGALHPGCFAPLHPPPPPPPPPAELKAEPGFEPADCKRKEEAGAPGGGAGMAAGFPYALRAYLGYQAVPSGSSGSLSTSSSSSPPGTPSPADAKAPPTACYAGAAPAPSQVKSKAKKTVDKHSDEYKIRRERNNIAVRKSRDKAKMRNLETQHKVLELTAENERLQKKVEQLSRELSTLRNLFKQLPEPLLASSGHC
Sequence of Hepatocyte nuclear factor 3-beta (Homo sapiens) (Q9Y261 whole entry, looked up): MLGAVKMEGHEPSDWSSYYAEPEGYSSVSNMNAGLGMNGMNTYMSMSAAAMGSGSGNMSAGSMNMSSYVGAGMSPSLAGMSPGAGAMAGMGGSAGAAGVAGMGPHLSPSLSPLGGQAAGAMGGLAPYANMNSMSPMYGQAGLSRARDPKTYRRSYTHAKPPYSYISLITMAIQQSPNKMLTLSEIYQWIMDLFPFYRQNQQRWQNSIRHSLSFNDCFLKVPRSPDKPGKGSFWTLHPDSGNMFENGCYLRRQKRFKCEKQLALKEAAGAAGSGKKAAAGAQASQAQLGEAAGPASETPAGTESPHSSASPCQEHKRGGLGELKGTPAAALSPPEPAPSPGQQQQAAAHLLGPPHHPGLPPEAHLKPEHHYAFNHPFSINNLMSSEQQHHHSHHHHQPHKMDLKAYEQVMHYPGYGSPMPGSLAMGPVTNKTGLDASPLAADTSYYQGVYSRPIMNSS

CC1(C)OC[C@@H]2O[C@@]3(C(=O)O)OC(C)(C)O[C@H]3[C@@H]2O1
inactive: [1] | [2] | [3] | [4] | [5] | [6] | [7] | [8] | [9] | [10] | [11] | [12] | [13] | [14] | [15] | [16] | [17] | [18] | [19]

COc1cc(C=O)ccc1OC(=O)C(C)C
inactive: [1] | [2] | [3] | [4] | [5] | [6] | [7] | [8] | [9] | [10] | [11] | [12] | [13] | [14] | [15] | [16] | [17] | [18] | [19]

O=C[C@@H](O)[C@H](O)[C@H](O)CO
inactive: [1] | [2] | [3] | [4] | [5] | [6] | [7] | [8] | [9] | [10] | [11] | [12] | [13] | [14] | [15] | [16] | [17] | [18] | [19]

O=c1[nH]c(=O)n([C@H]2CCCO2)cc1F
inactive: [1] | [2] | [3] | [4] | [5] | [6] | [7] | [8] | [9] | [10] | [11] | [12] | [13] | [14] | [15] | [16] | [17] | [18] | [19]

CC(CN1c2ccccc2Sc2ccccc21)N(C)C (configuration not stated)
active: [4] 33.4 µM | [7] 40.6 µM | [10] 33.4 µM | [11] 55.5 µM | [13] 25.2 µM
inactive: [1] | [2] | [3] | [5] | [6] | [8] | [9] | [12] | [14] | [15] | [16] | [17] | [18] | [19]

CCCOCC(C)O (configuration not stated)
inactive: [1] | [2] | [3] | [4] | [5] | [6] | [7] | [8] | [9] | [10] | [11] | [12] | [13] | [14] | [15] | [16] | [17] | [18] | [19]

CC(=O)C(=O)O
inactive: [1] | [2] | [3] | [4] | [5] | [6] | [7] | [8] | [9] | [10] | [11] | [12] | [13] | [14] | [15] | [16] | [17] | [18] | [19]

CCC(C)CCCC(C)(C)O (configuration not stated)
inactive: [1] | [2] | [3] | [4] | [5] | [6] | [7] | [8] | [9] | [10] | [11] | [12] | [13] | [14] | [15] | [16] | [17] | [18] | [19]

Source: PubChem BioAssay (EPA / NIEHS)
